Screening results (PubChem BioAssay)
Chronic BCR inh – qHTS Assay to Find Inhibitors of Chronic Active B-Cell Receptor Signaling. AID 493014, 2011. Potency, µM (series often up to 46.1 µM), most hits filed as inhibitors. ABC-DLBCL IkBa-CBG/CBR reporter, luminescence ratio, 4 h. 340,000 compounds, 0.05% hits; active = well fitted inhibition curve with a large enough effect in the signal ratio, with a control signal flat, not every such curve was filed as active; inconclusive = small, poorly fitted or top-dose-only effect, or effect the other way, or a change in a side signal; the % refers to the signal ratio
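TMD8 human ABC-DLBCL cells with doxycycline-inducible IκBα–green luciferase fusion and unfused red luciferase, in 0.5% FBS medium; compounds up to 46 uM, 4 h at 37C. Green/red luminescence ratio, filter-overlap corrected, fitted to concentration-response curves.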
Giardia killer – Small Molecules that selectively kill Giardia lamblia: qHTS; Giardia lamblia trophozoite viability; activity change, % at 7.66 µM, hits read low; 340,000 compounds, 0.15% hits; in the data active = activity change below about -80%; inconclusive = between about -30% and that limit;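 note: parasites exposed to compound for two days anaerobically before the ATP read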
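Compounds were tested on trophozoites seeded at 100 cells/well and held 48 hrs at 37 deg C anaerobically. An ATP-based luminescent kit measured the remaining live cells.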
RORgamma inh – qHTS for inhibitors of ROR gamma transcriptional activity; Drosophila S2 Gal4-RORgamma UAS-luciferase reporter, 20 h; Potency, µM (series often up to 53.6 µM), most hits filed as inhibitors; 310,000 compounds, 5.4% hits; note: nearly all actives have a fitted effect of over 60% in size
Target sequence (P51450 whole entry, looked up, the tested form may be a part): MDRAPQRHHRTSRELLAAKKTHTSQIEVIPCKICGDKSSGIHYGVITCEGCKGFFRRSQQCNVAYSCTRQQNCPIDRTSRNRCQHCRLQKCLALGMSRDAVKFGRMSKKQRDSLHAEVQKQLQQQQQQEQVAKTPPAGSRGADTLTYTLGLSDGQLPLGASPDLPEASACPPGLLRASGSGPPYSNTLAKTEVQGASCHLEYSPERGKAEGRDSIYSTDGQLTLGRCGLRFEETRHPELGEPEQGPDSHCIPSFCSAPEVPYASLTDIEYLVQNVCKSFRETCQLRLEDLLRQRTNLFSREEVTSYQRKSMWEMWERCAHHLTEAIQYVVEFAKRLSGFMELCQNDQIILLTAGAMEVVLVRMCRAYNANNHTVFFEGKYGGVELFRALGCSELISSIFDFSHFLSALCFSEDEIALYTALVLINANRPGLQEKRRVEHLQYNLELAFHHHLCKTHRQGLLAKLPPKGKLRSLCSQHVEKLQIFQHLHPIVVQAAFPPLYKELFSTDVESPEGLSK
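A Gal4/UAS one-hybrid system in insect cells: metallothionein-promoter Gal4–ROR gamma fusion plus Photinus luciferase reporter. Copper sulfate 700 uM final, 20 hr ambient incubation, luminescent detection after 10 min with reagent.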
VP16 counter – VP16 counterscreen qHTS for inhibitors of ROR gamma transcriptional activity. 310,000 compounds, 3.5% hits. Drosophila S2 Gal4-VP16 UAS-luciferase, luminescence, 20 h. Potency, µM (doses to about 53.6 µM), most hits filed as inhibitors. AID 2546, 2010;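 note: Gal4-VP16 expression switched on by copper sulfate through the metallothionein promoter; nearly all actives have a fitted effect of over 50% in size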
MCF10A rerep – A quantitative high throughput screen for small molecules that induce DNA re-replication in MCF 10a normal breast cells | MCF 10A DNA re-replication, Hoechst nuclear intensity, 48 h | Potency, µM (titrated, usually from 46.1 µM), hits mostly activators | 350,000 compounds, 2.9% hits | AID 624296, 2012; note: nearly all actives have a fitted effect of over 50% in size
SW480 rerep – A quantitative high throughput screen for small molecules that induce DNA re-replication in SW480 colon adenocarcinoma cells | SW480 DNA re-replication, Hoechst DNA content imaging, 48 h | Potency, µM (top dose mostly 46.1 µM), hits mostly activators | 340,000 compounds, 1.8% hits; note: nearly all actives have a fitted effect of over 55% in size
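SW480 cells exposed to compounds for 48 hr at 37 C, 5% CO2, then Hoechst-stained 40 min. Nuclear DNA content imaged by fluorescence scanning (405 nm excitation, 500-530 nm emission); re-replication scored as increased high-intensity nuclei.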
Numbers stand for hits; - = inactive; ? = inconclusive; . = no result given; [ ] = another dose, or the depositor's remark. An excerpt weighted towards active compounds, which were near 8.3% of everything screened. Unless noted, calls come from the whole dose curve; as a rule, active = well fitted curve in the direction sought with a large enough effect; inconclusive = small, poorly fitted or top-dose-only effect, or another doubt; inactive = no such curve, though single readings can be large; an effect the other way counts as inactive or inconclusive.

SMILES | Chronic BCR inh | Giardia killer | RORgamma inh | VP16 counter | MCF10A rerep | SW480 rerep
CCCCN1CCC[C@@H]1CNC(=O)c1cc(C#N)c2ccccc2c1OC | . | . | - | - | . | .
COc1cccc(CS(=O)(=O)c2nnnn2-c2ccccc2)c1 | . | . | 7.1µM | - | . | .
Nc1ccccc1C(=O)/C=C\c1ccc2c(c1)OCO2 | . | . | -[10 µM] | -[10 µM] | . | .
CC(=O)c1ccc(-c2ccc(C(=O)Nc3nc(-c4ccccn4)cs3)o2)cc1 | - | - | . | . | 16.4µM | ?
CC(C)(CO)NCc1ccc(Br)cc1 | - | - | - | - | -[9.22 µM] | -
CC(C)C(=O)NC(c1ccc(N(C)C)cc1)c1c(O)ccc2ccccc12 (configuration not stated) | - | - | - | - | - | -
O=C(CCC(=O)NC1CCCCC1)Nc1cccnc1 | - | - | - | - | - | -
Cc1ccc(C(NC(=O)N2CCOCC2)=C(Cl)Cl)cc1F | - | - | 22µM | 2.2µM | ? | -
Cc1cc(C)c(CN2CCN(Cc3ccc(C)o3)C(CCO)C2)c(-n2cccn2)c1 (configuration not stated) | - | - | - | - | - | -
OCCN1CCN(C(c2ccc(Cl)cc2Cl)c2sc3nc(-c4ccco4)nn3c2O)CC1 (configuration not stated) | - | . | . | . | . | .
CNC(=S)N=Nc1c(O)[nH]c2ccccc12 | ? | - | 3.2µM | ? | - | -
C=CCc1ccccc1OCC(=O)NNC(=S)NCc1ccccc1 | ? | - | 1.4µM | 10µM | ? | -
FC(F)(F)c1n[nH]c(=S)n1/N=C/c1ccco1 | - | - | - | - | - | -
COc1cccc2c1C1COC3C4CC(C(=O)O)C(C(C2)N13)N4C (configuration not stated) | . | - | . | . | 2.6µM | ?
CCOc1ccc(/C(O)=C2/C(=O)C(=O)N(c3ncccn3)C2c2ccccc2)cc1 (configuration not stated) | - | - | - | - | - | -
CCC(=O)Nc1cc(C(=O)OCC(=O)c2ccccc2)ccc1C | ? | - | - | - | - | -
N#C/C(=C/c1ccc(N2CCOCC2)o1)c1nc2ccccc2[nH]1 | ? | - | - | ? | - | -
Cc1cccc(C2=NN(c3ccc(Br)cc3)[C@@H](C(=O)N3CCOC3=O)[C@@H]2C)c1 | - | - | - | - | 5.2µM | ?
COc1ccc(NC(=O)c2cccc3ccccc23)cc1 | - | - | - | ? | 21µM | ?
CC(C)(C)OC(=O)NNC(=S)NCc1ccc(Cl)cc1 | - | - | 14µM | ? | - | -
Cn1c(-c2cc(Br)ccc2O)n[nH]c1=S | - | - | ? | ? | ? | -
CCOc1cc(NC(=S)NCC2CCCO2)c(OCC)cc1NC(=O)C1CC1 (configuration not stated) | - | - | 11.2µM | - | ? | ?
C(=C\c1nccc2c1[nH]c1ccccc12)/c1ccccc1 | ? | ? | 1.58µM | 3.98µM | ? | 11.6µM
CCOP(=O)(OCC)C(NC(=O)Nc1cccc(Cl)c1)C(N)=O (configuration not stated) | ? | - | - | - | - | 1.46µM
CCN1C(=O)c2cccc3c(S(=O)(=O)N4CCCC4C(=O)O)ccc1c23 (configuration not stated) | - | - | - | - | - | 18µM
